PubChem BioAssay (Tox21)
Records with an inconclusive call do not appear. Entries that show only a call come without a potency. Unmarked numbers belong to inactive results. The source made the active and inactive calls. Calls follow the shape of the dose curve; as a rule, active = well fitted cell-killing curve with a large enough effect in the repeat runs; inconclusive = weak or mixed curves; inactive = flat fitted curve, though single readings scatter.

assay: qHTS assay to identify small molecule antagonists of the estrogen receptor beta (ER-beta) signaling pathway - cell viability counter screen (AID 1259382); details: ER-beta-UAS-bla HEK293T viability, CellTiter-Glo luminescence, 16 h; series mostly up to 92.4 µM; also: nearly all actives have a fitted effect of over 55% in size
Text: U.S. Tox21 Program National Center for Advancing Translational Sciences [NCATS] NIH Chemical Genomics Center [NCGC] U.S. Environmental Protection Agency [EPA] National Institutes of Environmental Health Sciences [NIEHS] National Toxicology Program [NTP] U.S. Food and Drug Administration [FDA] Tox21 Assay Overview: Estrogen receptor (ER), a nuclear hormone receptor, plays an important role in development, metabolic homeostasis and reproduction. Two subtypes of ER, ER-alpha and ER-beta, have similar expression patterns with some uniqueness in both types. Endocrine disrupting chemicals (EDCs) and their interactions with steroid hormone receptors like ER causes disruption of normal endocrine function. To identify the compounds that inhibit ER signaling, an ER-beta-UAS-bla GripTite cell line (Life Technologies, Madison, WI, USA) containing a beta-lactamase reporter gene under the control of an UAS response element was used to screen Tox21 10K compound library. The cytotoxicity of the Tox21 compound library against the ER-beta-bla cell line was tested in parallel by measuring the cell viability using CellTiter-Glo assay in the same wells.
Tox21 Assay Protocol Summary: ER-beta-UAS-bla HEK293T cells were dispensed at 2,000 cells/4 uL of assay medium containing 2% charcoal stripped FBS per well into black wall/clear-bottom 1536-well plates using a Multidrop Combi (ThermoFisher Scientific, Waltham, MA) dispenser. After the assay plates were incubated at a 37C and 5% CO2 for 6 hr, 23 nL of compounds dissolved in DMSO, positive controls or DMSO only was transferred to the assay plate by a Pintool station (Kalypsys, San Diego, CA), followed by addition of 1 uL (1nM as final concentration) of 17-beta-estradiol (E2) in assay medium using a Flying Reagent Dispenser (FRD, Aurora Discovery, San Diego, CA). The plates were incubated at 37C and 5% CO2 for 16 hr. Then 1 uL of LiveBLAzer B/G FRET substrate was added using a Flying Reagent Dispenser, the plates were incubated at room temperature for 2 hours, and fluorescence intensity was measured by an Envision plate reader (PerkinElmer, Shelton, CT). For cell viability readout that measures cytotoxicity, 4 uL/well of CellTiter-Glo reagent was added into the assay plates using a FRD. After 30 min incubation at room temperature, the luminescence intensity in the plates was measured using a ViewLux (PerkinElmer) plate reader.
Potency is read from the fitted curve at half-maximal effect.

Compound	Potency	activity change, negative = cytotoxicity
CCCC1C(CC)=CC(CC)=CN1c1ccccc1 (stereo not given)	inactive	–
Cc1nc2ccccc2s1	inactive	–
CCC(C(=O)OCCN(CC)CC)c1ccccc1 (stereo not given)	inactive	–
Nc1ccc(S(=O)(=O)O)cc1	inactive	–
CC[C@@H]([C@H](C)O)n1ncn(-c2ccc(N3CCN(c4ccc(OC[C@@H]5CO[C@@](Cn6cncn6)(c6ccc(F)cc6F)C5)cc4)CC3)cc2)c1=O	9.44 µM (active)	–
CCOC(=O)OCC	inactive	–
COc1ccc([C@@H]2Sc3ccccc3NC(=O)[C@@H]2O)cc1	inactive	–
N#C/C(=C1\SCC(c2ccccc2Cl)S1)n1ccnc1 (stereo not given)	inactive	–
CC(C)=CC=O	inactive	–
CC(=O)Nc1ccccc1C	inactive	–
O=C(O)C(Cc1cc(I)c(O)c(I)c1)c1ccccc1 (stereo not given)	inactive	–
CCC(=O)OC/C=C/c1ccccc1	inactive	–
C/C=C(\C)C(=O)OCCC(C)CCC=C(C)C (stereo not given)	inactive	–
Cc1ccc(S)cc1	inactive	–
C=CCNc1nc(NCC=C)nc(N2CCN(C(c3ccc(F)cc3)c3ccc(F)cc3)CC2)n1	inactive	–
O=C(O)c1ccccc1NCCc1ccccc1	inactive	–
CCCCC(CC)CNCC(CC)CCCC (stereo not given)	inactive	–
CCOc1cc(N)c(Cl)cc1C(=O)NCC1CN(Cc2ccc(F)cc2)CCO1 (stereo not given)	inactive	–
O=C1NCCN1	inactive	–
CC(C)OCC1CO1 (stereo not given)	inactive	–

Compound	Potency	activity change, negative = cytotoxicity
COC(=O)c1cc(S(N)(=O)=O)ccc1OC	inactive	–
O=C(NCCCN1CCOCC1)c1ccc(Cl)cc1	inactive	–
C[Si]1(C)O[Si](C)(C)O[Si](C)(C)O1	inactive	–
CC(C)CCCCCCOC(=O)CCCCC(=O)OCCCCCCC(C)C	inactive	–
CCCCCCCCCCCC(=O)[O][Sn]([CH2]CCC)([CH2]CCC)[O]C(=O)CCCCCCCCCCC	inactive	–
CC(C)C(=O)O	inactive	–
Cc1ccccc1N1C(=O)c2cc(S(N)(=O)=O)c(Cl)cc2NC1C (stereo not given)	inactive	–
O=C(N[C@@H](c1ccccc1)[C@@H]1CCCCN1)c1cccc(C(F)(F)F)c1Cl	61.1 µM (active)	–
Nc1ccc(S(=O)(=O)O)c(N)c1	inactive	–
OCC1CC=CCC1 (stereo not given)	inactive	–
CCCCCCCCSCCO	inactive	–
CCOC(=O)c1ccccc1C	inactive	–
O=C(O)c1cccnc1C(=O)O	inactive	–
NCC1CCCC(CN)C1 (stereo not given)	inactive	–
O=C(O)c1ccc(CO)o1	inactive	–
CO[C@H]1O[C@H](CO)[C@@H](O)[C@H](O)[C@H]1O	inactive	–
Cc1cc(C(=C2C=CC(=Nc3ccc(S(=O)(=O)O)cc3S(=O)(=O)O)C=C2)c2ccc(Nc3ccc(S(=O)(=O)O)cc3)cc2)ccc1N	inactive	–
CN(C)C(=O)Nc1ccc(Oc2ccc(Cl)cc2)cc1	inactive	–
CN1CCN(c2c(F)cc3c(=O)c(C(=O)O)cn4c3c2OCN4C)CC1	–	-1.98% [at 19 µM]
CCC(C(=O)OCCOCCN(CC)CC)c1ccccc1 (stereo not given)	inactive	–
